The results in this text go back to PubChem BioAssay (NCI).

Test systems include NCI-H23 lung; NCI-H226 lung; NCI-H322M lung; HOP-62 NSCLC; NCI-H460 lung; HOP-92 NSCLC; NCI-H522 lung; A549/ATCC NSCLC; 786-0 renal; DU-145 prostate; K-562 leukemia; MALME-3M melanoma; MDA-MB-231 breast; RXF 393 renal; SF-268 CNS; SF-295 CNS; SF-539 CNS; UACC-257 melanoma; M14 melanoma; COLO 205 colon.
Experiment in all cases: NCI-60 one-dose screen, 48 h (100 = growth as untreated, 0 = no growth, -100 = all killed)
Holding throughout (conditions): 10 µM

Structures are written as SMILES. Compounds without any hit were thinned out: in the full panel of roughly 83,000, 20% have a hit.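 Negative percent growth values reflect cell death: -40 means 40% of the cells present at the start died, and -100 means all died.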 Unmarked numbers belong to inactive results. The source made the active and inactive calls. How the source made its calls: active means growth percent below 10; inactive means the rest.

On to `CCCCNC1(C#N)CCN(Cc2ccccc2)CC1`, for which the growth in the experiment with NCI-H23 lung is 86.8%; with NCI-H226 lung, 104%; in the experiment with NCI-H322M lung it was 98.8%; in the experiment with HOP-62 NSCLC it was 87%; in the experiment on NCI-H460 lung, 110%; with HOP-92 NSCLC, 90.4%. Also, the growth is 84.9% in the experiment on NCI-H522 lung; 110% in the experiment with A549/ATCC NSCLC; 84.5% in the experiment with 786-0 renal; 135% with DU-145 prostate; 114% in the experiment with K-562 leukemia; 94.7% in the experiment with MALME-3M melanoma. Also, the growth is 104% in the experiment with MDA-MB-231 breast; 107% in the experiment on RXF 393 renal; 129% in the experiment with SF-268 CNS; 97.2% in the experiment with SF-295 CNS; 99.8% in the experiment with SF-539 CNS; 107% in the experiment on UACC-257 melanoma. Also, the growth in the experiment with M14 melanoma is 76.6%.

As for `COc1ccc(NC(=O)CCl)cc1`, the growth in the experiment with NCI-H23 lung was 61.7%; with NCI-H226 lung, 82.5%; with NCI-H322M lung, 99.1%; in the experiment with HOP-62 NSCLC, 81.1%; in the experiment with NCI-H460 lung, 83.1%; with HOP-92 NSCLC, 87.3%. In addition, the growth is 47.8% in the experiment on NCI-H522 lung; 84.6% with A549/ATCC NSCLC; 80.7% in the experiment with 786-0 renal; 94.6% in the experiment on DU-145 prostate; 93.4% in the experiment with K-562 leukemia; 88.6% in the experiment on MALME-3M melanoma. Besides, the growth with MDA-MB-231 breast is 81.6%; in the experiment with RXF 393 renal it was 69.7%; with SF-268 CNS, 73.3%; in the experiment with SF-295 CNS it was 101%; in the experiment on SF-539 CNS it was 83.5%; in the experiment on UACC-257 melanoma it was 60.4%. Besides, the growth in the experiment with M14 melanoma was 75.1%.

In the case of `Cc1cc(N)c(S(=O)(=O)O)c(N)c1`, the growth with NCI-H23 lung is 97%; in the experiment on NCI-H226 lung, 99.6%; in the experiment on NCI-H322M lung, 101%; in the experiment on HOP-62 NSCLC, 94.9%; with NCI-H460 lung it was 104%; in the experiment on HOP-92 NSCLC, 47.1%. For the same molecule, the growth was 87.9% with NCI-H522 lung; 109% with A549/ATCC NSCLC; 105% in the experiment with 786-0 renal; 96.6% in the experiment with DU-145 prostate; 125% in the experiment on K-562 leukemia; 118% in the experiment with MALME-3M melanoma. For the same molecule, the growth in the experiment with MDA-MB-231 breast is 103%; in the experiment on RXF 393 renal, 112%; in the experiment on SF-268 CNS, 109%; in the experiment on SF-295 CNS, 96%; with SF-539 CNS, 96.8%; with UACC-257 melanoma it was 104%.

For the molecule `CCOC(=O)c1ccc(Nc2sc(C(=O)c3cccc([N+](=O)[O-])c3)c(N)c2C#N)cc1`, the growth in the experiment on NCI-H23 lung was 34.2%; with NCI-H226 lung, 41%; in the experiment on NCI-H322M lung, 55%; in the experiment with HOP-62 NSCLC it was 27.3%; in the experiment on NCI-H460 lung it was 4.75% (active); in the experiment on HOP-92 NSCLC it was 43%. For the same molecule, the growth with NCI-H522 lung was 5.23% (active); in the experiment with A549/ATCC NSCLC, 48.3%; with 786-0 renal, 24.7%; in the experiment on DU-145 prostate it was 29.2%; in the experiment on K-562 leukemia, 16.1%; in the experiment with MDA-MB-231 breast, 45.9%. For the same molecule, the growth in the experiment on RXF 393 renal was 15.8%; in the experiment on SF-268 CNS it was 44.4%; with SF-295 CNS, -44.3% (active); in the experiment with SF-539 CNS, 1.59% (active); with UACC-257 melanoma, 17.4%; in the experiment with M14 melanoma, 24%.

With `Cc1ccc(C)n1-c1ccsc1C(=O)NNC(=O)C(Cl)Cl`, the growth with NCI-H23 lung was 98.4%; in the experiment on NCI-H226 lung it was 93%; in the experiment on NCI-H322M lung, 98.6%; with HOP-62 NSCLC, 96.6%; with NCI-H460 lung, 104%; in the experiment on HOP-92 NSCLC, 90.5%. The growth was 91.9% with NCI-H522 lung; 102% with A549/ATCC NSCLC; 101% in the experiment on 786-0 renal; 120% in the experiment on COLO 205 colon; 109% in the experiment with DU-145 prostate; 97.8% in the experiment with K-562 leukemia. Besides, the growth is 93.2% in the experiment on MALME-3M melanoma; 114% in the experiment with RXF 393 renal; 101% in the experiment on SF-295 CNS; 102% in the experiment with SF-539 CNS; 98.2% in the experiment on UACC-257 melanoma; 106% with M14 melanoma.

Consider `O=C(Cc1ccc(OCc2ccccc2)cc1)NCc1ccc2c(c1)OCO2`, for which the growth is 78.3% with NCI-H23 lung; 99.6% in the experiment on NCI-H226 lung; 80.8% in the experiment on NCI-H322M lung; 77.9% with HOP-62 NSCLC; 28.7% with NCI-H460 lung; 86.8% with HOP-92 NSCLC. The growth in the experiment with A549/ATCC NSCLC is 58.2%; with 786-0 renal it was 88.7%; in the experiment on COLO 205 colon, 85.5%; with DU-145 prostate it was 84.6%; in the experiment with K-562 leukemia it was 27.6%; in the experiment on MALME-3M melanoma, 46.6%. Moreover, the growth is 82.8% in the experiment on MDA-MB-231 breast; 105% in the experiment on RXF 393 renal; 68.9% with SF-268 CNS; -16.6% (active) in the experiment with SF-295 CNS; 93.7% in the experiment on SF-539 CNS; 61.9% in the experiment with M14 melanoma.

Consider `COc1ccc(/C(C#N)=C2C=C/C(=N/O)c3ccccc3\2)cc1`, for which the growth in the experiment on NCI-H23 lung is 27.7%; in the experiment on NCI-H226 lung it was 36%; with NCI-H322M lung, 48.5%; in the experiment with HOP-62 NSCLC, 35.3%; with NCI-H460 lung it was 3.48% (active); in the experiment on HOP-92 NSCLC, 13.3%. Further, the growth was 11.8% in the experiment with A549/ATCC NSCLC; 16.8% in the experiment with 786-0 renal; -73% (active) with COLO 205 colon; 10.1% with DU-145 prostate; 13.2% with K-562 leukemia; 51.4% in the experiment with MALME-3M melanoma. Besides, the growth in the experiment on MDA-MB-231 breast is 10.2%; in the experiment with RXF 393 renal, 53.9%; in the experiment with SF-268 CNS, 18.6%; with SF-295 CNS it was -38.6% (active); in the experiment on SF-539 CNS, -14.7% (active); in the experiment with M14 melanoma, 7.1% (active).

As for `COc1ccccc1N1CCN(C(=S)Nc2ccccc2)CC1`, the growth with NCI-H23 lung was 92.8%; in the experiment on NCI-H226 lung, 99.4%; in the experiment on NCI-H322M lung, 93.2%; in the experiment with HOP-62 NSCLC, 89.7%; in the experiment on NCI-H460 lung, 102%; in the experiment on HOP-92 NSCLC, 80.9%. Moreover, the growth with A549/ATCC NSCLC was 99.7%; in the experiment on 786-0 renal, 96.3%; in the experiment with COLO 205 colon, 97.4%; in the experiment on DU-145 prostate, 100%; in the experiment with K-562 leukemia, 81.8%; with MALME-3M melanoma it was 97.3%. Further, the growth with MDA-MB-231 breast is 101%; with RXF 393 renal it was 100%; in the experiment on SF-268 CNS, 99.3%; in the experiment with SF-539 CNS it was 106%; with M14 melanoma it was 100%.

Turning to `Nc1ccc(N)c([N+](=O)[O-])c1`, the growth was 103% with NCI-H23 lung; 94.1% with NCI-H226 lung; 101% with NCI-H322M lung; 111% in the experiment on HOP-62 NSCLC; 96% in the experiment with NCI-H460 lung; 109% in the experiment on HOP-92 NSCLC. Besides, the growth in the experiment with NCI-H522 lung is 86.4%; with 786-0 renal, 118%; in the experiment with COLO 205 colon, 112%; in the experiment on DU-145 prostate it was 104%; in the experiment with K-562 leukemia, 98.7%; with MALME-3M melanoma, 97.9%. Besides, the growth in the experiment with MDA-MB-231 breast was 80.9%; with RXF 393 renal, 107%; in the experiment with SF-268 CNS, 99.9%; in the experiment on SF-295 CNS, 108%; in the experiment with SF-539 CNS, 94.9%; in the experiment with M14 melanoma, 112%.

With `C[N+](C)(C)C(=O)c1ccccc1`, the growth in the experiment on NCI-H23 lung is 99.5%; in the experiment on NCI-H226 lung, 102%; in the experiment with NCI-H322M lung, 118%; in the experiment on HOP-62 NSCLC it was 101%; in the experiment with NCI-H460 lung, 119%; in the experiment with HOP-92 NSCLC, 102%. The growth was 101% with A549/ATCC NSCLC; 109% in the experiment on 786-0 renal; 109% in the experiment on COLO 205 colon; 114% with DU-145 prostate; 117% in the experiment on K-562 leukemia; 117% in the experiment on MALME-3M melanoma. Further, the growth is 97.5% in the experiment with MDA-MB-231 breast; 114% in the experiment with RXF 393 renal; 98.2% in the experiment on SF-268 CNS; 114% in the experiment with SF-295 CNS; 98.9% with SF-539 CNS; 109% in the experiment on UACC-257 melanoma. The growth in the experiment on M14 melanoma was 95.2%.
